The panel holds about 83,000 compounds, 20% with a hit somewhere; the sample as a whole holds those more often.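 The test compound was applied at a single concentration to cells in 96-well plates for 48 hours, and percent growth was recorded.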 Values without a mark were called inactive. Activity calls are given as the source filed them. The calls were made as follows: active = growth percent below 10; inactive = the rest.

What all share (experiment): NCI-60 one-dose screen, 48 h (100 = growth as untreated, 0 = no growth, -100 = all killed)
Conditions in all cases: 10 µM unless noted

Assay [1] relates to HCT-15 colon.
Assay [2] deals with HT29 colon.
Assay [3] has as its system SNB-75 CNS.
Assay [4] deals with SNB-19 CNS.
For assay [5], the system named is U251 CNS.
Assay [6] concerns PC-3 prostate.
For assay [7], the system named is SK-MEL-5 melanoma.
In assay [8] the test system is UACC-62 melanoma.
The test system of assay [9] is LOX IMVI melanoma.
For assay [10], the system named is SK-MEL-28 melanoma.

`CCOC(=O)c1sc(/N=C2\NC(=O)/C(=C/c3ccc(N4CCN(C)CC4)cc3)S2)nc1C`: the growth in assay [1] is 95.9%; in assay [2] it was 86.9%; in assay [3] it was 101%; in assay [4] it was 104%; in assay [5] it was 106%; in [6], 102%. Also, the growth in assay [7] was 98%; in [8], 113%; in [9], 65.7%; in [10] it was 113%.
Turning to `O=CN1N=C(c2ccc3c(c2)OCO3)CC1c1cccc(Nc2ccnc3cc(C(F)(F)F)ccc23)c1` (stereo not given), the growth was 70.9% in [1]; 73.4% in assay [2]; 89% in [3]; 89.8% in assay [4]; 88.7% in assay [5]; 56.8% in assay [6]. The growth was 50.7% in assay [7], 55.2% in [8], 76% in assay [9] and 100% in [10].
On to `CC(=O)[C@@H]1CC[C@]2(C(=O)O)CC[C@]3(C)[C@H](CC[C@@H]4[C@@]5(C)Cc6c([nH]c7ccccc67)C(C)(C)[C@@H]5CC[C@]43C)[C@@H]12`, for which the growth in assay [1] was 44.3%; in assay [2] it was 68.6%; in [3] it was 94.7%; in assay [4] it was 70.2%; in assay [5] it was 45%; in assay [6], 40.7%. Further, the growth is 71.8% in assay [7], 67.9% in assay [8], 50.1% in assay [9] and 78.5% in [10].
Consider `CN1CCN(C(=O)[C@@]2(C)CC[C@]3(C)CC[C@]4(C)C(=CC[C@@H]5[C@@]6(C)CC[C@H](OC(=O)c7cccnc7)C(C)(C)[C@@H]6CC[C@]54C)[C@@H]3C2)CC1`, for which the growth in [1] is -46.9% (active); in [2], 8.46% (active); in [3], 90.4%; in assay [4], 19.8%; in [5], -69.8% (active); in assay [6] it was 46.8%. Also, the growth in [7] was 64.4%; in [8] it was 82.1%; in assay [9], -26.4% (active); in [10] it was 76.7%.
For `C=C1C(=O)O[C@H]2[C@H]1CC/C(COC(=O)n1ccnc1)=C\CC[C@@]1(C)O[C@@H]21`, the growth in assay [1] was 83.5%; in [2], 100%; in assay [3], 92.8%; in assay [4], 99%; in [5], 99.1%; in [6], 90.1%. Further, the growth in [7] was 98.5%; in assay [8], 91.6%; in assay [9] it was 90.4%; in [10], 102%.
As for `O=C1NN(c2ccccc2)C(c2ccc(Cl)cc2)N2CCC[C@H]12` (stereo not given in full), the growth is 92.9% in assay [1]; 101% in [2]; 75.6% in assay [3]; 94.6% in assay [4]; 101% in assay [5]; 99.6% in [6]. The growth in [7] was 96.1%; in assay [8], 87.3%; in assay [9], 87.8%; in [10], 104%.
Turning to `Cc1nc2sc(C(=O)Nc3cccc(Cl)c3C)c(N)c2cc1C(C)O` (stereo not given), the growth is 16.4% in assay [1]; 1.68% (active) in assay [2]; 13.9% in assay [3]; 22.4% in assay [4]; 17.7% in assay [5]; 13.3% in [6]. Further, the growth in [7] was 9.62% (active); in assay [8], 30.7%; in [9] it was 29.9%; in assay [10], 62.1%.
On to `CC(=O)Nc1nc2c(c(N)c1C#N)C(c1cccc(Cl)c1)C1=C(CCCC1=O)N2c1sc2c(c1C#N)CCCC2` (stereo not given), for which the growth was 30.1% in assay [1]; 29.4% in [2]; 81% in assay [3]; 69.7% in assay [4]; 42.3% in assay [5]; 20.8% in assay [6]. The growth in [7] is 61.5%; in assay [8] it was 59.8%; in [9], 51.5%; in assay [10], 82.4%.
For `CCOc1ccccc1C(=O)/C=C/c1cc2ccccc2[nH]c1=O`, the growth in assay [1] was -58.9% (active); in [2], -44.6% (active); in assay [3] it was 21%; in [4] it was -72.9% (active); in assay [5] it was -92.2% (active); in assay [6] it was 14.9%. In addition, the growth is -78.3% (active) in [7], -65.3% (active) in [8], -81.8% (active) in assay [9] and -3.66% (active) in assay [10].
Take `CCCNc1nc(C)[nH]c(=O)c1S`: the growth was 96.5% in assay [1]; 108% in assay [2]; 91.2% in assay [3]; 93.1% in assay [4]; 95% in assay [5]; 87.4% in [6]. Moreover, the growth in assay [7] is 110%; in assay [8], 113%; in [9] it was 91%; in assay [10], 114%.
With `O=Cc1[nH]c(Sc2ccccc2)c2ccccc12`, the growth was 70.3% in [1]; 55.4% in assay [2]; 42.8% in assay [3]; 89.1% in assay [4]; 67.5% in assay [5]; 46.4% in [6]. The growth was 74% in assay [7], 62.3% in assay [8], 80.5% in assay [9] and 92.9% in assay [10].
For `CC1(C)CC[C@]2(c3nnc(-c4ccncc4)o3)CC[C@]3(C)C(=CC[C@@H]4[C@@]5(C)CCC(=O)C(C)(C)[C@@H]5CC[C@]43C)[C@@H]2C1`, the growth in assay [1] was 71.8%; in [2] it was 77.5%; in [3] it was 88.7%; in assay [4] it was 78.7%; in [5] it was 76.9%; in [6], 47.5%. Besides, the growth in assay [7] was 74.3%; in assay [8] it was 67.3%; in assay [9], 72.2%; in assay [10], 83.5%.
On to `C=C(C)[C@@H]1CC[C@]2(C(=O)OCCOCCOCC[P+](c3ccccc3)(c3ccccc3)c3ccccc3)CC[C@]3(C)[C@H](CC[C@@H]4[C@@]5(C)CC[C@H](C)C(C)(C)[C@@H]5CC[C@]43C)[C@@H]12`, for which the growth in [1] is -86.7% (active); in assay [2], -81.6% (active); in assay [3], -90% (active); in assay [4], -72.2% (active); in assay [5], -83.5% (active); in assay [6], -84.9% (active). Moreover, the growth was -98% (active) in assay [7], -77.8% (active) in assay [8], -86.3% (active) in assay [9] and -80% (active) in assay [10].
